The source of these data is PubChem BioAssay (EPA / NIEHS).

SMILES strings stand for the structures. Values joined by “and” are separate entries in the source; they are usually repeats but may differ in a detail not shown here. Equal entries are not always repeated. Inconclusive results are not listed. Active and inactive are the calls of the source. Rule for the calls: active = hit-call score of the fitted dose curve at least 0.9, where 1 is the maximum; inconclusive = response in the unintended direction; inactive = score below 0.9.

The first experiment deals with Peroxisome proliferator-activated receptor gamma (Homo sapiens) (UniProt P37231). As to the kind of experiment: OT_PPARg_PPARgSRC1_0480: Odyssey Thera (OT) 8-hour Protein-Complementation Assay for Peroxisome Proliferator-activated Receptor Gamma / SRC-1 Co-activator (AID 2283387).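 Note: nuclear to cytoplasmic split Venus YFP fluorescence ratio reporting PPARg SRC-1 interaction.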 In short, it runs like this: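 HEK293T transiently transfected with PPARg and SRC-1 fused to Venus YFP fragments, compounds 8 h at 37C. Fixed, Draq5-stained cells imaged; nuclear/cytoplasmic 488 nm fluorescence ratio over at least 350 cells per image; gain fitted versus DMSO.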
Chain of Peroxisome proliferator-activated receptor gamma (Homo sapiens) (P37231 whole entry, looked up, the tested form may be a part): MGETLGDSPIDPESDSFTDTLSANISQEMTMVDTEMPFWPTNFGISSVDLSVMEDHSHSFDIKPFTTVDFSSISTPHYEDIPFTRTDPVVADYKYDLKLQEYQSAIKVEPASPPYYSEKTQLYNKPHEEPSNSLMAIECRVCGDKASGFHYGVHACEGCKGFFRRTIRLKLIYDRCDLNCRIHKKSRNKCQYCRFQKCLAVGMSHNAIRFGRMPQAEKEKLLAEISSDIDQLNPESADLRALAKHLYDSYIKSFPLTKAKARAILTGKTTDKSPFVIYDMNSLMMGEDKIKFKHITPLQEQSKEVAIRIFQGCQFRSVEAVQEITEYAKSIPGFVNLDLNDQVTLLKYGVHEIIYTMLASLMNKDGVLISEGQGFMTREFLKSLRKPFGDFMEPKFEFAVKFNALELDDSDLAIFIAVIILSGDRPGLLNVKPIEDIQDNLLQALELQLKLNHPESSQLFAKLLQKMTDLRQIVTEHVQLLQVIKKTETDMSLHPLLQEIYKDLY
Take `CC(C)NCC(O)c1ccc(O)c(O)c1` (stereo not given): the outcome was inactive.

As to `CCN(CC)CCOc1ccc(C(=C(Cl)c2ccccc2)c2ccccc2)cc1`, the outcome was inactive.

Regarding `CN(C)C(=O)NC1(c2ccccc2)CCN(CCC[C@]2(c3ccc(Cl)c(Cl)c3)CCCN(C(=O)c3ccccc3)C2)CC1`, the result was inactive.

`C/C=C/C=C/C(=O)O`: the compound was classed as inactive.

Consider `CN(C)C(=O)NC1(c2ccccc2)CCN(CC[C@@]2(c3ccc(F)c(F)c3)CN(C(=O)c3ccccc3)CCO2)CC1`, for which the result was inactive.

As to `CC(COCC(C)OC(=O)c1ccccc1)OC(=O)c1ccccc1` (stereo not given), the compound was called inactive.

In the case of `S=c1[nH]c2ccccc2s1`, the compound was classed as inactive.

As to `CCCCC(CC)COP(=O)(OCC(CC)CCCC)OCC(CC)CCCC` (stereo not given), the outcome was inactive.

With `CCC(C)N(C)C(=O)c1cc2ccccc2c(-c2ccccc2Cl)n1` (stereo not given), the call was inactive.

In the case of `Cc1ccc(-c2cc(C(F)(F)F)nn2-c2ccc(S(N)(=O)=O)cc2)cc1`, the compound was classed as inactive.

Turning to `O=C(N[C@@H](c1ccccc1)[C@@H]1CCCCN1)c1cccc(C(F)(F)F)c1Cl`, the call was inactive.

In the case of `Cn1cnc2c1c(=O)[nH]c(=O)n2C`, the result was inactive.

For the compound `COC(=O)[C@H]1[C@H]2C[C@@H]3c4[nH]c5cc(OC)ccc5c4CCN3C[C@H]2C[C@@H](OC(=O)c2cc(OC)c(OC)c(OC)c2)[C@@H]1OC`, the AC50 was 11.4 µM (active) and 58 µM (active).

With `CCCCCCCCCC[N+](C)(C)[O-]`, the compound was called inactive.

With `CN(C)CCCN1c2ccccc2Sc2ccc(Cl)cc21`, the result was inactive.

On to `Cc1cc(SC2=C(O)C[C@@](CCc3ccc(N)cc3)(C(C)C)OC2=O)c(C(C)(C)C)cc1CO`, for which the compound was classed as inactive.

With `CO[C@@H]1COCC[C@@H]1N[C@@H]1CC[C@@](C(=O)N2CCc3ncc(C(F)(F)F)cc3C2)(C(C)C)C1`, the result was inactive.

On to `CCCCCCCCCCCCCCOS(=O)(=O)O`, for which the compound was classed as inactive.

In the case of `CCOCCOCCO`, the compound was called inactive.

In the case of `CCc1nc(N)nc(N)c1-c1ccc(Cl)cc1`, the outcome was inactive.

In the case of `NC(=Nc1ccccc1)Nc1ccccc1`, the outcome was inactive.

`CCCCCCC(CCCCCCCCCCC(=O)OCC(COC(C)=O)OC(C)=O)OC(C)=O` (stereo not given): the compound was called inactive.

Consider `O=C(NS(=O)(=O)/C=C/c1cccs1)c1ccc(F)cc1Br`, for which the result was inactive.

On to `CSc1ccc(Oc2ccc(S(N)(=O)=O)cc2CN(C)C)cc1C`, for which the compound was classed as inactive.

Take `O=C1OC(c2ccc(O)cc2)(c2ccc(O)cc2)c2ccccc21`: the result was inactive.

The next experiment has the same target. Kind of experiment: OT_PPARg_PPARgSRC1_1440: Odyssey Thera (OT) 24-hour Protein-Complementation Assay for Peroxisome Proliferator-activated Receptor Gamma/ SRC-1 Co-activator (AID 2283388). In short, it runs like this:
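Readout is the 488 nm N/C fluorescence ratio from fixed, Draq5-stained HEK293T cells after 24 h compound exposure. Cells carried transiently transfected PPARg and SRC-1 fused to Venus fragments, transfected 48 h before treatment.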
For `CC(C)NCC(O)c1ccc(O)c(O)c1` (stereo not given), the call was inactive.

Turning to `CCN(CC)CCOc1ccc(C(=C(Cl)c2ccccc2)c2ccccc2)cc1`, the outcome was inactive.

In the case of `CN(C)C(=O)NC1(c2ccccc2)CCN(CCC[C@]2(c3ccc(Cl)c(Cl)c3)CCCN(C(=O)c3ccccc3)C2)CC1`, the result was inactive.

`C/C=C/C=C/C(=O)O`: the call was inactive.

In the case of `CN(C)C(=O)NC1(c2ccccc2)CCN(CC[C@@]2(c3ccc(F)c(F)c3)CN(C(=O)c3ccccc3)CCO2)CC1`, the result was inactive.

For `CC(COCC(C)OC(=O)c1ccccc1)OC(=O)c1ccccc1` (stereo not given), the compound was called inactive.

Consider `S=c1[nH]c2ccccc2s1`, for which the result was inactive.

`CCCCC(CC)COP(=O)(OCC(CC)CCCC)OCC(CC)CCCC` (stereo not given): the call was inactive.

In the case of `CCC(C)N(C)C(=O)c1cc2ccccc2c(-c2ccccc2Cl)n1` (stereo not given), the call was inactive.

With `Cc1ccc(-c2cc(C(F)(F)F)nn2-c2ccc(S(N)(=O)=O)cc2)cc1`, the compound was called inactive.

With `O=C(N[C@@H](c1ccccc1)[C@@H]1CCCCN1)c1cccc(C(F)(F)F)c1Cl`, the result was inactive.

In the case of `Cn1cnc2c1c(=O)[nH]c(=O)n2C`, the compound was classed as inactive.

Turning to `COC(=O)[C@H]1[C@H]2C[C@@H]3c4[nH]c5cc(OC)ccc5c4CCN3C[C@H]2C[C@@H](OC(=O)c2cc(OC)c(OC)c(OC)c2)[C@@H]1OC`, the AC50 was 12.5 µM (active) and 34.3 µM (active).

For `CCCCCCCCCC[N+](C)(C)[O-]`, the call was inactive.

With `CN(C)CCCN1c2ccccc2Sc2ccc(Cl)cc21`, the compound was classed as inactive.

For `Cc1cc(SC2=C(O)C[C@@](CCc3ccc(N)cc3)(C(C)C)OC2=O)c(C(C)(C)C)cc1CO`, the outcome was inactive.

For `CO[C@@H]1COCC[C@@H]1N[C@@H]1CC[C@@](C(=O)N2CCc3ncc(C(F)(F)F)cc3C2)(C(C)C)C1`, the result was inactive.

Take `CCCCCCCCCCCCCCOS(=O)(=O)O`: the compound was called inactive.

`CCOCCOCCO`: the outcome was inactive.

As to `CCc1nc(N)nc(N)c1-c1ccc(Cl)cc1`, the result was inactive.

As to `NC(=Nc1ccccc1)Nc1ccccc1`, the call was inactive.

As to `CCCCCCC(CCCCCCCCCCC(=O)OCC(COC(C)=O)OC(C)=O)OC(C)=O` (stereo not given), the compound was called inactive.

In the case of `O=C(NS(=O)(=O)/C=C/c1cccs1)c1ccc(F)cc1Br`, the AC50 is 51.2 µM (active).

Take `CSc1ccc(Oc2ccc(S(N)(=O)=O)cc2CN(C)C)cc1C`: the result was inactive.

As to `O=C1OC(c2ccc(O)cc2)(c2ccc(O)cc2)c2ccccc21`, the call was inactive.
